In PubChem BioAssay (Tox21) one finds Potency data, which are given here for 14 molecules.

“And” between values parts separate entries of the source, which are not always exact repeats. Equal entries are not always repeated. Where a structure was tested more than once in an assay, its records may differ in their call. The source made the active and inactive calls. Unless noted, calls come from the whole dose curve; as a rule, active = well fitted curve in the direction sought with a large enough effect in the repeat runs; inconclusive = weak or mixed curves; inactive = no such curve, though single readings can be large; an effect the other way counts as inactive or inconclusive.

The nature of assay [1]: qHTS assay to identify small molecule antagonists of the thyroid receptor (TR) signaling pathway (AID 743065). Note: nearly all actives have a fitted effect of over 55% in size. Note: potency is the fitted concentration of half-maximal effect. In outline:
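Antagonism measured as loss of luciferase signal in GH3 cells stably carrying a TRE-luciferase reporter, co-treated with compound and T3 (1 nM final) for 23.5 h at 37 C. Viability was read in the same well by CellTiter-Fluor.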

The test system of assay [2] is thyroid hormone receptor (rat, GH3 cells). Nature of the assay: qHTS assay to identify small molecule agonists of the thyroid receptor (TR) signaling pathway (AID 743066; calls by dose curve).
Assay [3] is described as follows: qHTS assay to identify small molecule antagonists of the estrogen receptor alpha (ER-alpha) signaling pathway - cell viability counter screen (AID 743074; calls by dose curve;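 note: HEK293 cells carrying ER-alpha-UAS-bla reporter stimulated with 17beta-estradiol; nearly all actives have a fitted effect of over 45% in size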).
The target in assay [4] is Estrogen receptor (Homo sapiens) (UniProt P03372). The experiment in a line: qHTS assay to identify small molecule agonists of the estrogen receptor alpha (ER-alpha) signaling pathway (AID 743075; calls by dose curve;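 note: HEK293 GripTite cells with ER-alpha and UAS-driven beta-lactamase reporter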; note: potency is the fitted concentration of half-maximal effect).
For assay [5] the target is unchanged. Nature of the assay: qHTS assay to identify small molecule agonists of the estrogen receptor alpha (ER-alpha) signaling pathway using the BG1 cell line (AID 743079). Note: nearly all actives have a fitted effect of over 20% in size. Note: potency is the fitted concentration of half-maximal effect.
The nature of assay [6]: qHTS assay to identify small molecule antagonists of the estrogen receptor alpha (ER-alpha) signaling pathway using the BG1 cell line (AID 743080; calls by dose curve;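 note: BG1 cells stimulated with 17beta-estradiol alongside compound; nearly all actives have a fitted effect of over 25% in size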; note: potency is the fitted concentration of half-maximal effect). In outline: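 Readout is ONE-Glo luminescence, taken 30 min at room temperature after reagent addition, preceded by a CellTiter-Fluor viability read; BG1-Luc-4E2 cells had received compound and 17beta-estradiol for 21.5 h at 37 C.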

The nature of assay [7]: qHTS assay to identify small molecule antagonists of the estrogen receptor alpha (ER-alpha) signaling pathway using the BG1 cell line - cell viability counter screen (AID 743081).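 Note: compound given together with 17beta-estradiol as the ER stimulus; nearly all actives have a fitted effect of over 45% in size.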 Note: potency is the fitted concentration of half-maximal effect.
Assay [8] concerns the target Aromatase (Homo sapiens) (UniProt P11511). Nature of the assay: qHTS assay to identify aromatase inhibitors (AID 743083). Note: nearly all actives have a fitted effect of over 55% in size. Note: potency is the fitted concentration of half-maximal effect.
The target in assay [9] is Aryl hydrocarbon receptor (Homo sapiens) (UniProt P35869). The experiment in a line: qHTS assay to identify small molecule that activate the aryl hydrocarbon receptor (AhR) signaling pathway (AID 743085).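 For activation: HG2L7.5c1 human HepG2 liver cells with stably integrated DRE-driven firefly reporter; series mostly up to about 70 µM.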 Note: nearly all actives have a fitted effect of over 15% in size. Note: potency is the fitted concentration of half-maximal effect. Summed up: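 Stably transfected human liver carcinoma cells (HG2L7.5c1; 20 DRE-firefly luciferase) were incubated 5 h, dosed, and kept 24 h at 37C. Agonism was scored from increased luciferase luminescence.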

A short description of assay [10]: qHTS assay to identify small molecule that activate the aryl hydrocarbon receptor (AhR) signaling pathway - cell viability counter screen (AID 743086). Note: nearly all actives have a fitted effect of over 45% in size. Note: potency is the fitted concentration of half-maximal effect. Summed up: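 Cytotoxicity counter screen: CellTiter-Fluor signal (30 min, 37 C) in 4000 HepG2 cells/well carrying the DRE-luciferase reporter, following 24 h compound exposure at 37 C.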
Assay [11] can be described thus: qHTS assay for small molecule agonists of the antioxidant response element (ARE) signaling pathway (AID 743202; active = well fitted activation curve with a large enough effect in the signal ratio in the repeat runs, not every such curve was filed as active; inconclusive = weak or mixed curves, or effect the other way; inactive = no such curve, though single readings can be large or run the other way; the % refers to the signal ratio; note: potency is the fitted concentration of half-maximal effect). In outline: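 Quantitative high-throughput format in HepG2 cells bearing an integrated ARE-beta-lactamase reporter. Compound exposure lasted 16 h at 37 C, and fluorescence was read 2 h after adding LiveBLAzer B/G substrate at room temperature.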
Assay [12] is described as follows: qHTS assay for small molecule agonists of the antioxidant response element (ARE) signaling pathway - cell viability counter screen (AID 743203; calls by dose curve; note: nearly all actives have a fitted effect of over 55% in size; note: potency is the fitted concentration of half-maximal effect). Summed up:
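HepG2 cells carrying ARE-driven beta-lactamase; 2,000 cells/well; 5 hrs plating; compound pinned from DMSO; 16 hrs 37C/5% CO2; CellTiter-Glo added; 30 min RT; luminescence.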

Assay [13] in a line: qHTS assay for small molecule activators of the heat shock response signaling pathway - cell viability counter screen (AID 743209). Note: nearly all actives have a fitted effect of over 50% in size. Note: potency is the fitted concentration of half-maximal effect. In outline: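 Luminescence from CellTiter-Glo, added after the beta-lactamase FRET read, gave the viability signal. Cells were HSE-bla HeLa treated with DMSO-dissolved compounds for 5 h at 37 C following overnight plating.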
The nature of assay [14]: qHTS assay to identify aromatase inhibitors - cell viability counter screen (AID 743084).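 Note: cells stimulated with testosterone during compound exposure; nearly all actives have a fitted effect of over 55% in size.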 Note: potency is the fitted concentration of half-maximal effect.
Assay [15] addresses Peroxisome proliferator-activated receptor gamma (Homo sapiens) (UniProt P37231). The experiment in a line: qHTS assay to identify small molecule antagonists of the peroxisome proliferator-activated receptor gamma (PPARg) signaling pathway (AID 743191; calls by dose curve; note: nearly all actives have a fitted effect of over 30% in size; note: potency is the fitted concentration of half-maximal effect). In outline: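 Beta-lactamase reporter under UAS control in HEK293H PPARg-bla cells; compound treatment 17 h at 37C. Read-out: fluorescence intensity after 1 h room-temperature incubation with LiveBLAzer B/G FRET substrate.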

Assay [16] is described as follows: qHTS assay to identify small molecule antagonists of the peroxisome proliferator-activated receptor gamma (PPARg) signaling pathway - cell viability counter screen (AID 743194). Note: nearly all actives have a fitted effect of over 55% in size. Note: potency is the fitted concentration of half-maximal effect. The following applies: Potency: co-treated with 50 nM rosiglitazone unless noted. In outline: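 Viability was measured as CellTiter-Glo luminescence in GeneBLAzer PPARg UAS-bla HEK293H cells. These cells had been exposed 17 h at 37 C to compounds together with rosiglitazone at 50 nM final, with the beta-lactamase readout taken in the same wells.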

Assay [17] in a line: qHTS assay for small molecule activators of the heat shock response signaling pathway (AID 743210; active = well fitted activation curve with a large enough effect in the signal ratio in the repeat runs, with a control signal flat, not every such curve was filed as active; inconclusive = weak or mixed curves; the % refers to the signal ratio;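 note: HeLa cells with beta-lactamase reporter driven by heat shock elements; series mostly up to about 63 µM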). In outline: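 HeLa HSE-bla cells, overnight plating; cpd in DMSO 5 h, 37 C; LiveBLAzer B/G FRET substrate 2.5 h RT; fluorescence intensity read.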
Assay [18] has as its target Peroxisome proliferator-activated receptor gamma (Homo sapiens) (UniProt P37231). Nature of the assay: qHTS assay to identify small molecule agonists of the peroxisome proliferator-activated receptor gamma (PPARg) signaling pathway (AID 743094; active = well fitted activation curve with a large enough effect in the signal ratio in the repeat runs, not every such curve was filed as active; inconclusive = weak or mixed curves, or effect the other way; inactive = no such curve, though single readings can be large or run the other way; the % refers to the signal ratio). Summed up: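 Beta-lactamase FRET fluorescence was the read-out after a 1 h room-temperature substrate step, following 17 h compound treatment at 37C of HEK293H cells expressing a UAS-driven bla reporter responsive to PPARg.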

Assay [19] can be described thus: qHTS assay to identify small molecule agonists of the peroxisome proliferator-activated receptor delta (PPARd) signaling pathway - cell viability counter screen (AID 743211). Note: nearly all actives have a fitted effect of over 55% in size. In outline: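 In the same wells used for beta-lactamase reporter measurement, cytotoxicity is scored by CellTiter-Glo. HEK293H PPARd-bla cells receive compound for 17 h at 37C following a 5 h settling period.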

Assay [20] has as its target Estrogen receptor (Homo sapiens) (UniProt P03372). The experiment in a line: qHTS assay to identify small molecule antagonists of the estrogen receptor alpha (ER-alpha) signaling pathway (AID 743069; active = well fitted curve in the direction sought with a large enough effect in the signal ratio in the repeat runs, not every such curve was filed as active; inconclusive = weak or mixed curves, or effect the other way; inactive = no such curve, though single readings can be large or run the other way; the % refers to the signal ratio; note: potency is the fitted concentration of half-maximal effect). In outline: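 ER-alpha-UAS-bla GripTite HEK293 line; 2% charcoal-stripped FBS overnight; plated, 4 hr 37C/5% CO2; cpd in DMSO + 17beta-estradiol, 18 hr 37C; LiveBLAzer B/G FRET substrate 2 hr RT; fluorescence intensity.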

Aryl hydrocarbon receptor (Homo sapiens), sequence (P35869 whole entry, looked up): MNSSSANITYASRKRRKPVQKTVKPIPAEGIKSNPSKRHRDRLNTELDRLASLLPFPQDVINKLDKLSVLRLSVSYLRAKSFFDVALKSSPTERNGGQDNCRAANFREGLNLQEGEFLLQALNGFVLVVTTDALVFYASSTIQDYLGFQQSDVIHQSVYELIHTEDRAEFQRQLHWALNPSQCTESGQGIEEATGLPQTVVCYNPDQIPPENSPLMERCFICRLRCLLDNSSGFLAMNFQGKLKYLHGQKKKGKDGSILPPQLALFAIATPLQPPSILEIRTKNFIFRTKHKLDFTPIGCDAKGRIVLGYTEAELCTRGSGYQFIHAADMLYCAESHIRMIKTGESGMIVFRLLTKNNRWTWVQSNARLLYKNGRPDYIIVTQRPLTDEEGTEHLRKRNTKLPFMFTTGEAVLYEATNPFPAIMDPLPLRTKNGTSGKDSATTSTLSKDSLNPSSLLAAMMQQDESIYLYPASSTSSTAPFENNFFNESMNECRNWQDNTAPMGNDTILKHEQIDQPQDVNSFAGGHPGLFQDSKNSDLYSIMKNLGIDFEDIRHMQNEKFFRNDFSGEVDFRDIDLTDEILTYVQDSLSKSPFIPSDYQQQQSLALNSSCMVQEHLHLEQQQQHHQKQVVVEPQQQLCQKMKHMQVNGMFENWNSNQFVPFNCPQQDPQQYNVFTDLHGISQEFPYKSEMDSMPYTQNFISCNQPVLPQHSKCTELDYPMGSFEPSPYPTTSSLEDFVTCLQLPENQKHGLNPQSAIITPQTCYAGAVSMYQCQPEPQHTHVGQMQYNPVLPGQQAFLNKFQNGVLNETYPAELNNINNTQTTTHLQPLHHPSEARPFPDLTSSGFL
Estrogen receptor (Homo sapiens), sequence (P03372 whole entry, looked up): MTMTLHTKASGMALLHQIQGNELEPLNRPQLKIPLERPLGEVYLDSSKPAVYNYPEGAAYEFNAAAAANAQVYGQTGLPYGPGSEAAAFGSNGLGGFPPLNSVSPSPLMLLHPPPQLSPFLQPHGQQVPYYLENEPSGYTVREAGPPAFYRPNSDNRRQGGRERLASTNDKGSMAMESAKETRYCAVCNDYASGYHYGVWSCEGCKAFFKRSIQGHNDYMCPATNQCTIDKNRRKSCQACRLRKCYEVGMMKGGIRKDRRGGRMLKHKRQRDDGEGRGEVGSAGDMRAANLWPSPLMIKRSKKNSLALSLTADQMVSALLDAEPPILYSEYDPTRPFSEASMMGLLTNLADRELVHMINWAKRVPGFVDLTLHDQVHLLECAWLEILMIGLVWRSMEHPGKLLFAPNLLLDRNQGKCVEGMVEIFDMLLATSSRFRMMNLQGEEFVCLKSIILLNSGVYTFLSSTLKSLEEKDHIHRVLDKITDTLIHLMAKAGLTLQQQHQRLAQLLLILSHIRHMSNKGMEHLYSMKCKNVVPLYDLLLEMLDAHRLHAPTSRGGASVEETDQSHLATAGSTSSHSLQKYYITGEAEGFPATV
Peroxisome proliferator-activated receptor gamma (Homo sapiens), sequence (P37231 whole entry, looked up): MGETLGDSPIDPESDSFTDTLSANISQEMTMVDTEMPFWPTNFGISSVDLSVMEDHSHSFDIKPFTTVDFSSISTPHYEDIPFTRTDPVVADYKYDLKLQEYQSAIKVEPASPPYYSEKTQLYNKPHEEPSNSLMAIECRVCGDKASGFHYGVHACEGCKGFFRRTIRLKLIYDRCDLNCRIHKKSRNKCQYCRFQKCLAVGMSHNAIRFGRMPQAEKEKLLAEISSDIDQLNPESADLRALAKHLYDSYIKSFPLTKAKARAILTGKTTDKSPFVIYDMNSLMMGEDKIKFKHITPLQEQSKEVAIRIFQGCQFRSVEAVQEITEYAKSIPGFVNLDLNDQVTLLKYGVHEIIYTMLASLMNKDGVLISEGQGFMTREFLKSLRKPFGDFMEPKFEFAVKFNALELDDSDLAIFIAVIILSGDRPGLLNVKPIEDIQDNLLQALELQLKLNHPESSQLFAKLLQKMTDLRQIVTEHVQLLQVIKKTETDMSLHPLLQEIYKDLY
Aromatase (Homo sapiens), sequence (P11511 whole entry, looked up): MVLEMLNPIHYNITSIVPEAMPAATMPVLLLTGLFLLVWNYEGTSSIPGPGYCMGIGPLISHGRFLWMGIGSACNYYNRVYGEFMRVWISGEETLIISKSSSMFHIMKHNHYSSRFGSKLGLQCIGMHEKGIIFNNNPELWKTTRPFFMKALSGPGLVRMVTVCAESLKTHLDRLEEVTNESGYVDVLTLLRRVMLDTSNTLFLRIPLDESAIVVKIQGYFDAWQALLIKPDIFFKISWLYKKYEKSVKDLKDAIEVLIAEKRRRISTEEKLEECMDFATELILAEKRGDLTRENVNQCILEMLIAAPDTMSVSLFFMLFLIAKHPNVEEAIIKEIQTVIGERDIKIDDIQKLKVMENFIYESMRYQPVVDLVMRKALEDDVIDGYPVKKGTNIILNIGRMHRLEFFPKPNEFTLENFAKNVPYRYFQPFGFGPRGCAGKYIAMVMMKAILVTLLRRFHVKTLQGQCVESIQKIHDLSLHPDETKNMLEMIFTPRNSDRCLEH

With `CCc1cccc(CC)c1N(COC)C(=O)CCl`, the Potency was 54.5 µM (active) in [1]; 61.1 µM (active) in assay [8]; 4.19 µM (active) and 4.86 µM (active) in assay [11]. Also, the Potency result in [2], in assay [3], in [4], in assay [5], in assay [6] and in [7] was “inactive” throughout. Also, the Potency entry in [9], in assay [10], in assay [12] and in assay [13] was “inactive” throughout.
For the molecule `CN(C)C(=O)Nc1ccc(Cl)cc1`, the Potency entry in assay [1], in assay [2], in assay [3], in assay [7], in assay [8] and in assay [14] was “inactive” each time. Further, the Potency entry in [10], in assay [15], in assay [16], in assay [11], in assay [12] and in [13] was “inactive” each time. Also, the Potency entry in assay [17] is “inactive”.
Consider `C[C@]12CCC(=O)C(O)=C1CC[C@@H]1[C@@H]2CC[C@]2(C)C(=O)CC[C@@H]12`, for which the Potency result in [1], in [2], in assay [3], in assay [6], in assay [7] and in assay [14] was “inactive” throughout. Besides, the Potency entry in assay [9], in assay [10], in [18], in [15], in assay [16] and in [12] was “inactive” throughout. Moreover, the Potency result in assay [13] and in assay [19] was “inactive” throughout. Also, the Potency in assay [4] was 23.9 µM [activator] (active) and 21.3 µM [activator] (active) and 34.7 µM [activator] (active); in assay [5], 11.9 µM (active) and 5.96 µM (active) and 5.45 µM (active); in [8] it was 75 nM (active) and 53.1 nM (active) and 27.3 nM (active).
As to `COP(=S)(OC)Oc1cc(Cl)c(Cl)cc1Cl`, the Potency entry in assay [1], in [2], in assay [3], in [4], in assay [5] and in assay [6] was “inactive” throughout. Also, the Potency entry in [7], in assay [8], in assay [14], in [10], in assay [16] and in assay [11] was “inactive” each time. Also, the Potency entry in [12] and in assay [13] was “inactive” each time. Further, the Potency result in assay [9] is “inactive and 30.4 µM (active)”.
As to `Oc1c(Cl)c(Cl)c(Cl)c(Cl)c1Cl`, the Potency in assay [1] was 8.46 µM (active) and 27.2 µM (active); in assay [20] it was 8.54 µM [inconclusive] (active); in [6], 59.9 µM (active) and 27.2 µM (active); in [9], 3.37 µM (active); in assay [15] it was 3.4 µM (active). The Potency result in assay [2], in assay [4], in [7], in assay [8], in assay [14] and in assay [10] was “inactive” throughout. The Potency entry in assay [13], in assay [17] and in [19] was “inactive” in each case.
`N[C@@H](Cc1ccc(N(CCCl)CCCl)cc1)C(=O)O`: the Potency entry in [7], in assay [9], in [10], in assay [15], in [16] and in assay [11] was “inactive” throughout. For the same molecule, the Potency entry in [12], in [13] and in [19] was “inactive” throughout.
For `CCC(C)c1ccc(O)cc1` (stereo unspecified), the Potency entry in assay [1], in [2], in assay [3], in assay [7], in [10] and in assay [16] was “inactive” throughout. Besides, the Potency entry in assay [11], in assay [12] and in assay [13] was “inactive” each time.
With `Cc1cc(C)cc(C)c1`, the Potency entry in [1], in [2], in assay [3], in assay [7], in [10] and in [16] was “inactive” in each case. In addition, the Potency result in assay [11], in assay [12], in assay [13], in assay [17] and in assay [19] was “inactive” each time.
Turning to `CCOc1cc(C=O)ccc1O`, the Potency result in assay [1], in assay [2], in [3], in assay [7], in assay [10] and in [16] was “inactive” in each case. The Potency result in assay [11], in assay [12], in assay [13], in assay [17] and in assay [19] was “inactive” in each case.
Regarding `Nc1ccc(Cl)cc1N`, the Potency in assay [1] was 24.3 µM (active); in assay [12] it was “inactive and 6.11 µM (active)”. The Potency entry in assay [2], in assay [3], in assay [7], in assay [8], in [14] and in assay [18] was “inactive” in each case. For the same molecule, the Potency result in assay [16] and in assay [13] was “inactive” throughout.
On to `C#CCOS(=O)OC1CCCCC1Oc1ccc(C(C)(C)C)cc1` (stereo unspecified), for which the Potency in assay [1] is 4.33 µM (active); in assay [4], “inactive and 2.75 µM [inconclusive] (active)”; in assay [6], 9.7 µM (active); in assay [7], 27.3 µM (active); in [8] it was 15.4 µM (active) and 6.86 µM (active); in assay [14], 21.7 µM (active) and 6.86 µM (active). Besides, the Potency is 43.6 µM (active) in assay [15]; 2.45 µM (active) in [16]; 970 nM (active) and 1.72 µM (active) in [11]. Further, the Potency result in assay [2], in [9], in assay [10], in assay [12], in [13] and in assay [17] was “inactive” each time.
As for `O=[N+]([O-])c1ccc(O)c([N+](=O)[O-])c1`, the Potency entry in assay [2], in [20], in assay [4], in assay [8], in assay [15] and in assay [16] was “inactive” each time. The Potency entry in [12], in assay [13], in assay [17] and in [19] was “inactive” in each case. In addition, the Potency was 30.8 µM (active) and 30.6 µM (active) in assay [7]; 54.7 µM (active) in assay [14]; 38.7 µM (active) in [10]; 48.8 µM (active) in [11].
Take `CCC(=O)O[C@H]1CC[C@H]2[C@@H]3CCC4=CC(=O)CC[C@]4(C)[C@H]3CC[C@]12C`: the Potency result in [2], in assay [3], in assay [6], in assay [7], in assay [8] and in assay [14] was “inactive” throughout. Further, the Potency result in [9], in assay [10], in assay [18] and in assay [17] was “inactive” in each case. Moreover, the Potency in [4] is 3.23 µM [inconclusive] (active) and 3.47 µM [inconclusive] (active); in assay [5], 22.7 nM (active) and 34.4 nM (active); in assay [16] it was 49 µM [setting not given] (active) and inactive; in [12], 68.6 µM (active) and inactive; in assay [13], 54.9 µM (active) and inactive.
On to `CCCCN(CC)c1c([N+](=O)[O-])cc(C(F)(F)F)cc1[N+](=O)[O-]`, for which the Potency entry in [2], in [3], in [7], in [8], in assay [14] and in [9] was “inactive” throughout. Moreover, the Potency entry in [10], in assay [18], in assay [15], in [16], in assay [11] and in assay [12] was “inactive” each time. Besides, the Potency result in assay [13], in assay [17] and in [19] was “inactive” throughout.
